Records with an inconclusive call do not appear. Entries that show only a call come without a potency. Active and inactive are the calls of the source. Calls follow the shape of the dose curve; as a rule, active = well fitted inhibition curve with a large enough effect; inconclusive = small, poorly fitted or top-dose-only effect; inactive = flat fitted curve, though single readings scatter.
Assays:
Assay in all cases: qHTS profiling for inhibitors of Plasmodium falciparum proliferation (AID 504749); also: nearly all actives have a fitted effect of over 60% in size
Settings in all cases: P. falciparum in erythrocytes, SYBR Green DNA, 72 h; series mostly up to 28.7 µM
CP237 = test system: CP237
How it was run: (§1)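 P. falciparum-infected erythrocytes (0.3% parasitemia, 2.5% hematocrit final) were exposed to compounds for 72 h at 37 C in 5% CO2, then lysed with SYBR Green buffer overnight at room temperature; parasite DNA fluorescence was normalized to artemisinin and DMSO controls.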

CP238 = test system: CP238
How it was run: as §1

CP247 = test system: CP247
How it was run: as §1

CP250 = test system: CP250
How it was run: as §1

CP252 = test system: CP252
How it was run: as §1

CP256 = test system: CP256
How it was run: as §1

CP260 = test system: CP260
How it was run: as §1

CP262 = test system: CP262
How it was run: as §1

CP265 = test system: CP265
How it was run: as §1

CP266 = test system: CP266
How it was run: as §1
Potency is read from the fitted curve at half-maximal effect.

SMILES | Potency (CP237) | Potency (CP238) | Potency (CP247) | Potency (CP250) | Potency (CP252) | Potency (CP256) | Potency (CP260) | Potency (CP262) | Potency (CP265) | Potency (CP266)
Cc1c(N(C)CS(=O)(=O)O)c(=O)n(-c2ccccc2)n1C | inactive | inactive | inactive | inactive | inactive | inactive | inactive | inactive | inactive | inactive
NCCCC[C@H](N[C@@H](CCc1ccccc1)C(=O)O)C(=O)N1CCC[C@H]1C(=O)O | inactive | inactive | inactive | inactive | inactive | inactive | inactive | inactive | inactive | inactive
CCCCC(CC)CN=C(N)NC(N)=NCCCCCCN=C(N)NC(N)=NCC(CC)CCCC (configuration not stated) | 1.26 µM (active) | 1 µM (active) | 1.12 µM (active) | 0.891 µM (active) | 1.26 µM (active) | 3.55 µM (active) | 1.12 µM (active) | 1.07 µM (active) | 3.55 µM (active) | 
CCOC(=O)c1cccc(N)c1 | inactive | inactive | inactive | inactive | inactive | inactive | inactive | inactive | inactive | 
CCN(CC)C(=O)N1CCN(C)CC1 | inactive | inactive | inactive | inactive | inactive | inactive | inactive | inactive | inactive | 
Cc1ncc(CSSCc2cnc(C)c(O)c2CO)c(CO)c1O | inactive | inactive | inactive | inactive | inactive | inactive | inactive | inactive | inactive | inactive
O=S1(=O)c2cccc3cccc(c23)N1CCCN1CCN(c2ccc(F)cc2)CC1 | inactive | inactive | inactive | inactive | inactive | inactive | inactive | inactive | inactive | inactive
OCc1ccccc1O | inactive | inactive | inactive | inactive | inactive | inactive | inactive | inactive | inactive | inactive
CCCCOc1ccc(C(=O)CCN2CCCCC2)cc1 | inactive | inactive | inactive | inactive | inactive | inactive | inactive | inactive | inactive | inactive
CCN1CCCC1=O | inactive | inactive | inactive | inactive | inactive | inactive | inactive | inactive | inactive | inactive
Oc1c(Cl)cc(Cl)cc1Sc1cc(Cl)cc(Cl)c1O | inactive | inactive | inactive | inactive | inactive | inactive | inactive | inactive | inactive | inactive
NCCC(O)(P(=O)(O)O)P(=O)(O)O | inactive | inactive | inactive | inactive | inactive | inactive | inactive | inactive | inactive | inactive
CC(O)C(=O)O (configuration not stated) | inactive | inactive | inactive | inactive | inactive | inactive | inactive | inactive | inactive | inactive
CC1(C)CCC(NC(=O)[C@@H](N)CCC(=O)O)CC1 | inactive | inactive | inactive | inactive | inactive | inactive | inactive | inactive | inactive | inactive
COc1cc(OC)cc(OC)c1 | inactive | inactive | inactive | inactive | inactive | inactive | inactive | inactive | inactive | inactive
O=C1OC(c2ccc(O)cc2)(c2ccc(O)cc2)c2ccccc21 | inactive | inactive | inactive | inactive | inactive | inactive | inactive | inactive | inactive | inactive
COc1ccc(/C=C/C(=O)c2ccc(OC)cc2OC)cc1 | 11.2 µM (active) | 11.2 µM (active) | 4.47 µM (active) | 5.62 µM (active) | 5.01 µM (active) | 2.24 µM (active) | 8.91 µM (active) | 5.36 µM (active) | 5.01 µM (active) | 7.57 µM (active)
N[C@H](Cc1c[nH]c2ccccc12)C(=O)O | inactive | inactive | inactive | inactive | inactive | inactive | inactive | inactive | inactive | inactive
CCCCOc1ccc(OCCCN2CCOCC2)cc1 | inactive | inactive | inactive | inactive | inactive | inactive | inactive | inactive | inactive | inactive
CCCCCCCCCCCCCCCCOP(=O)([O-])OCC[N+](C)(C)C | inactive | inactive | inactive | inactive | inactive | inactive | inactive | inactive | inactive | inactive
O=C(CCN1CCC(c2ccccc2)C1)c1ccc2c(c1)OCCO2 (configuration not stated) | inactive | inactive | inactive | inactive | inactive | inactive | inactive | inactive | inactive | inactive
COc1cc(NS(C)(=O)=O)ccc1Nc1c2ccccc2nc2ccccc12 | 1.58 µM (active) | 4.47 µM (active) | 1.26 µM (active) | 1.58 µM (active) | 0.891 µM (active) | 1 µM (active) | 1 µM (active) | 3.79 µM (active) | 1 µM (active) | 5.36 µM (active)

Source: PubChem BioAssay (NCATS)
